# Screening data (PubChem BioAssay)
# In the library only some 1.1% were active in any assay of this set; here they are far more common.
# gsp antag: qHTS for Antagonists of gsp, the Etiologic Mutation Responsible for Fibrous Dysplasia/McCune-Albright Syndrome: qHTS. gsp-mutant cells, cAMP HTRF, 30 min. Potency, µM (top dose mostly 76.9 µM), without a hit: at the top dose activity change, negative = inhibition, most hits filed as inhibitors. 340,000 compounds, 0.4% hits; calls by dose curve; cell line not stated here;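 also: intracellular cAMP measured with PDE inhibitor Ro 20-1724 present during compound exposure; potency is read from the fitted curve at half-maximal effect; % is scaled to controls: 0 for no effect and ±100 for the full control effect; nearly all actives have a fitted effect of over 65% in size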
#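 HTRF cAMP measurement after 30 min RT detection following 30 min, 37C compound treatment alongside […] (added as 300 uM solution) in G418-selected cells seeded at 2000/well and grown 16–24 h.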
# TRPV1 PAM: HTS Assay for Compounds that Act as Potentiators of the Vanilloid Receptor 1; Transient receptor potential cation channel subfamily V member 1 (Homo sapiens), Q8NER1; TRPV1-expressing cells, Fluo-8 calcium influx, capsaicin EC20 potentiation; potentiation, % at 8.33 µM; 320,000 compounds, 0.02% hits; AID 540277, 2011; in the data active = potentiation above about 80%; inconclusive = between about 30% and that limit; also: 0% is about no effect
# Target sequence (Q8NER1 whole entry, looked up): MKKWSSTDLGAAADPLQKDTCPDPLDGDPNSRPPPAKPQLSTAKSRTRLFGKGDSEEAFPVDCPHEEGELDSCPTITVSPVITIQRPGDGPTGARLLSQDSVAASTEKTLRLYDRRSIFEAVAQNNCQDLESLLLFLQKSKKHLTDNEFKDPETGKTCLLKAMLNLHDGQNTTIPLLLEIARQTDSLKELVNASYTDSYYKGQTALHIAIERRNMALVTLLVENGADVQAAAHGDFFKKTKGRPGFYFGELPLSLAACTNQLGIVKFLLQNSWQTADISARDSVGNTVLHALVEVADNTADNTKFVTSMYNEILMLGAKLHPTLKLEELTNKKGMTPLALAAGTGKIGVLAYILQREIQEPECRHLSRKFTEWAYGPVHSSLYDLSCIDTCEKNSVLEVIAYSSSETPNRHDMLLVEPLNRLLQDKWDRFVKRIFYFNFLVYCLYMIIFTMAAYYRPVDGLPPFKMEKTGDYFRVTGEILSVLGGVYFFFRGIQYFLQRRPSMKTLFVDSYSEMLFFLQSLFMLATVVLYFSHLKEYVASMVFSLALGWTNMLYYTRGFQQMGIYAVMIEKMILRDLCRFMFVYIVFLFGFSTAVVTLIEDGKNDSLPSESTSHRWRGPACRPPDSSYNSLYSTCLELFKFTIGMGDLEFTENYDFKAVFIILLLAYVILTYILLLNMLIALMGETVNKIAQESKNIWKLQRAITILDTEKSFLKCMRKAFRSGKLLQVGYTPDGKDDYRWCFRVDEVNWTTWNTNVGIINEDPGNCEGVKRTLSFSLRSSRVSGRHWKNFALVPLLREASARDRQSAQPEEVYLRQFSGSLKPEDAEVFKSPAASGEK
#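 Cells expressing TRPV1 were dye-loaded with Fluo-8 and read kinetically: 10 s baseline, 3 min after compound (agonist portion), then 2 min after EC20 capsaicin (allosteric enhancer portion). Calcium-bound dye fluorescence at 480/520 nm.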
# TRPV1 agonist: HTS Assay for Compounds that Act as Agonists of the Vanilloid Receptor 1; AID 540275, 2011; Transient receptor potential cation channel subfamily V member 1 (Homo sapiens), Q8NER1; 320,000 compounds, 0.19% hits; TRPV1-expressing cells, Fluo-8 calcium influx, agonist mode; activation, % at 8.33 µM; in the data active = activation above about 80%; inconclusive = between about 30% and that limit; also: 0% is about no effect
#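 Fluo-8 calcium influx in TRPV1-expressing cells, kinetic read (ex 480/em 520 nm). Compound added and read 3 min for agonist activity, followed by capsaicin at EC20 final and 2 min further read for enhancement.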
# RXFP1 agonist: qHTS Assay for Agonists of the Relaxin Receptor RXFP1. Relaxin receptor 1 (Homo sapiens), Q9HBX9. HEK293T-RXFP1 cAMP TR-FRET, 30 min; response scale: percent of porcine relaxin response, buffer zero. Potency, µM (doses to about 57.5 µM), for inactives: at the top dose activation, usual class: activators. 370,000 compounds, 0.3% hits; active = well fitted activation curve with a large enough effect; inconclusive = small, poorly fitted or top-dose-only effect; also: potency is read from the fitted curve at half-maximal effect; % is scaled to controls: 0 for no effect and ±100 for the full control effect; nearly all actives have a fitted effect of over 60% in size
#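 HEK293 cells stably expressing RXFP1, treated 30 min at 37C with compounds plus PDE4 inhibitor Ro 20174; cAMP measured by HTRF TR-FRET. Normalized to buffer and 29 nM porcine relaxin; EC50 by Hill fit.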
# gsp ag: qHTS for Agonist of gsp, the Etiologic Mutation Responsible for Fibrous Dysplasia/McCune-Albright Syndrome: qHTS; gsp mutant cells, cAMP HTRF, 30 min; Potency, µM (top dose mostly 76.9 µM), for the others: at the top dose activation (cAMP increase), hits mostly activators; 340,000 compounds, 0.13% hits; active = well fitted activation curve with a large enough effect; inconclusive = small, poorly fitted or top-dose-only effect, or another doubt; inactive = no such curve, though single readings can be large or run the other way; cell line not stated here;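 also: phosphodiesterase inhibitor Ro 20-1724 added with compounds to block cAMP breakdown; potency is read from the fitted curve at half-maximal effect; nearly all actives have a fitted effect of over 60% in size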
#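 Cells in DMEM/10% FBS with G418 were pretreated with compounds in DMSO plus […] (300 uM stock) for 30 min at 37C. cAMP was measured by HTRF (cAMP-d2 plus anti-cAMP antibody-K) after 30 min at room temperature.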
# RXFP1 antagonist: qHTS Assay for Antagonists of the Relaxin Receptor RXFP1; Relaxin receptor 1 (Homo sapiens), Q9HBX9; HEK293-RXFP1, relaxin-stimulated cAMP HTRF, 30 min; hits give low values; activity change, negative = inhibition, % at 57.5 µM; 350,000 compounds, 0.59% hits;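 active = activity change of -60% or lower, but not beyond a set lower limit; inconclusive = change between -60% and -40%, or beyond the set limit; inactive = change above -40%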; also: % is scaled to controls: 0 for no effect and ±100 for the full control effect
# * = called active by the depositor; ? = inconclusive; / = not tested or not shown; [ ] = remark or other dose.
SMILES,gsp antag,TRPV1 PAM,TRPV1 agonist,RXFP1 agonist,gsp ag,RXFP1 antagonist
CCOC(=O)N1CCN(c2nc(-c3ccc(F)cc3)cs2)CC1,32µM*,-8,?,-1%,-35%,-12
CC(C)n1ncc2c(C(=O)Nc3ccc(S(N)(=O)=O)cc3)cc(C3CC3)nc21,-17%,-6,81*,-1%,9%,2
Cc1ccc(NC(=O)CCN2C(=O)c3ccccc3Sc3ncccc32)c(Cl)c1,/,/,/,1%,/,3
COc1cccc(N2CCN(C(=O)CCCCCNc3nc(=S)[nH]c4ccccc34)CC2)c1,?,5,-4,4%,1%[15.4 µM],-90*
CC1(C)Cc2c(cnn2-c2ccc(F)cc2)C(NC(=O)c2ccco2)C1 (stereo not given),-7%,-6,13,0%,3%,-2
Cn1c(=O)c2c(nc(N3CCOCC3)n2C)n(C)c1=O,-2%,4,-4,2%,27%,2
Cc1cc(C)cc(NC2=CC(c3cccc(F)c3)N(c3cc(C)cc(C)c3)C2=O)c1 (stereo not given),/,/,/,2%,/,-2
Cc1ccc(S(=O)(=O)CCC(=O)NCCc2ccccc2)cc1,4%,-7,5,6%,6%,4
Cc1cccc(-c2nc(SCc3cc(=O)c4c(C)cc(C)cc4[nH]3)n[nH]2)c1,/,/,/,-3%,/,-70*
COc1ccc(/C=N/NC(=O)c2cc(C)oc2C)cc1OCc1ccccc1,13µM*,15,1,3%,7%,-17
Clc1ncnc2scc(-c3ccccc3)c12,3%,-15,-3,1%,28%,4
Nc1ccc(N2CCCCC2)c(Cl)c1,5%,8,-1,0%,-24%,4
CCCN(CC(=O)Nc1ccccc1OC)CC(=O)c1c(N)n(Cc2ccccc2)c(=O)n(C)c1=O,-2%,/,/,/,27%,8
COc1cc(CN2CC(=O)N(c3cccc(Cl)c3C)C2=S)cc(OC)c1OC,-7%,5,4,0%,?,1
COC(=O)c1cccc(NC(=O)Nc2ccc(Cl)c(Cl)c2)c1,35µM*,-35,3,0%,-1%,?
Cc1c(C(=O)N2CCCCC2)c(S(=O)(=O)N2CCC(C)CC2)c(C)n1C,-7%,0,3,4%,11%,11
Cc1ccc(/C=C/C(=O)NC(=S)Nc2ccc(S(=O)(=O)Nc3cc(C)on3)cc2)cc1,35µM*,25,-7,0%,0%,-9
O=[N+]([O-])c1ccc(NN=Cc2cccc(O)c2)nc1,-10%,/,/,/,2%,-7
Cc1ccccc1Cn1c(SCc2ccc(C(=O)NCc3cccs3)cc2)nc2ccncc21,/,/,/,0%,/,-10
O=C(CCN1C(=O)c2ccccc2S1(=O)=O)Nc1ccc(F)c(F)c1F,4%,24,-2,0%,1%[15.4 µM],-76*
Nc1cc(C(F)(F)F)ccc1S,/,/,/,/,/,-8
CCNc1c2c3c(cccc3n(C)c1=O)C(=O)c1ccccc1-2,-22%,-9,86*,7%,-8%,/
O=C1CNC(=O)/C(=C/c2ccco2)N1,/,-3,0,0%,-33%[15.4 µM],0
CCCc1cc(C(=O)N(C2CCCCC2)C2CCCCC2)no1,-26%,/,/,0%,-51%,-70*
COc1ccc2nc3oc(C(=O)NCCCOC(C)C)cc3cc2c1,50µM*,5,0,6%,?,-7
SMILES,gsp antag,TRPV1 PAM,TRPV1 agonist,RXFP1 agonist,gsp ag,RXFP1 antagonist
O=C(CSc1nc(O)cc(=O)n1-c1ccccc1)Nc1ccc2c3c(cccc13)CC2,7.1µM*,2,1,2%,-16%[15.4 µM],?
O=C(NCc1nnc2c(C(F)(F)F)cc(Cl)cn12)c1cccnc1,2%,-7,4,16µM*,?,4
CCCCOc1cccc(C2/C(=C(/O)c3ccc4c(c3)CC(C)O4)C(=O)C(=O)N2CCN2CCOCC2)c1 (stereo not given),-4%,8,-1,28µM*,?,-7
O=C(Nc1ccc(Nc2ccccc2)cc1)c1ccc(Br)o1,?,1,20,-1%,6%,-68*
CCCCCCCCCCCCCCCCCCNC(=O)OC1CCN(C(=O)OC[C@H](COC(=O)N(Cc2cccc[n+]2CC)C(=O)c2ccccc2OC)OC)CC1,/,/,/,/,/,-26
Cc1ccc(-c2nc(C(=O)NC3CCCCCC3)no2)cc1,3%,/,/,/,-3%,-61*
CCOC(=O)CCS(=O)(=O)c1nc(-c2ccccc2)cc(C(F)(F)F)n1,29%,-10,19,1%,1%,/
Cc1ccc(S(=O)(=O)N2CCN(C(=O)c3c(C)nn(-c4ccccc4)c3Cl)CC2)cc1,?,-20,20,-1%,-43%,-5
CCNC(=O)[C@@H]1CCCN1C(=O)[C@H](CCCN=C(N)N)NC(=O)[C@H](CC(C)C)NC(=O)CNC(=O)[C@H](Cc1ccc(O)cc1)NC(=O)[C@H](CO)NC(=O)[C@H](Cc1c[nH]c2ccccc12)NC(=O)[C@H](Cc1cnc[nH]1)NC(=O)[C@@H]1CCC(=O)N1,/,/,/,/,/,-9
S=C(NC1CCCC1)N1CCN(c2ccc(Cl)cc2)CC1,-17%,-13,?,0%,2%,2
Cc1ccc(-c2nc3ncccc3o2)cc1NC(=O)c1cccs1,35µM*,-8,1,0%,7%,-6
O=C(CSc1ncn[nH]1)N1N=C2/C(=C/c3ccccc3)CCCC2C1c1ccccc1 (stereo not given),35µM*,-2,-5,0%,?,-15
CC(C)(C)OC(=O)C[C@@H]1C/C=C\C[C@@H](CC(=O)N[C@@H](CO)Cc2ccccc2)C(=O)NC[C@@H](c2ccccc2)OC1=O,-1%,/,/,/,-10%,/
Cc1cccc(Nc2nc(-c3ccc(O)cc3O)cs2)n1,-5%,-4,0,1%,-13%,-79*
Cc1ccc(CSc2nc(=O)c3c(C)cc(C)nc3n2C2CC2)cc1,/,/,/,10%,/,-62*
C[C@H]1CN([C@@H](C)CO)C(=O)c2cc(Br)cnc2O[C@H]1CN(C)C(=O)c1cnccn1,/,/,/,/,11µM*,12
Cc1ccc2oc(C(=O)NCC3CCOCC3)c(C)c2c1,-1%,-12,84*,1%,-1%,-2
Nc1nonc1C(=O)NCCN=Cc1ccccc1O,6%,10,1,5%,4%,-6
CC(c1ccco1)N(C(=O)CSc1ccc(Br)cc1)c1ccccn1 (stereo not given),35µM*,-15,11,-1%,-6%,-4
Nc1c(I)cc(I)c(C(=O)N(CCC(=O)O)c2ccccc2)c1I,/,/,/,/,/,-19
